Laboratory results published in PubChem BioAssay AID504467 (National Center for Advancing Translational Sciences (NCATS), 2011).
Screen size: about 330,000 compounds; about 7,700 (2.3%) were called active. A call without a number means that no potency is given here. Not shown: some 26% with an inconclusive outcome. This is one part of a sample in which actives are shown more often than they occur. The call rests on the fitted dose curve; in most records, active means well fitted inhibition curve with a large enough effect; inconclusive means small, poorly fitted or top-dose-only effect, or effect the other way; inactive means flat fitted curve, though single readings scatter.

assay: qHTS screen for small molecules that inhibit ELG1-dependent DNA repair in human embryonic kidney (HEK293T) cells expressing luciferase-tagged ELG1; details: HEK293T ELG1-luciferase reporter, luminescence, 16 h, DNA damage induced by 5-fluorouridine; series mostly up to 46.1 µM; further: nearly all actives have a fitted effect of over 55% in size
In short: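 Cells (2,000 per well) received 5-fluorouridine plus test compound or DMSO and were incubated 16 hr at 37 °C, 5% CO2. Luciferase activity was read by luminescence 30 min after ONE-Glo addition; signal suppression marked inhibition of damage-induced ELG1 function.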
Potency means the concentration at half of the fitted maximal effect.

SMILES | Potency
CC(NC(=O)COC(=O)c1ccc2c(c1)OCO2)c1ccccc1 (stereo not drawn) | inactive
COc1cccc(CC(=O)Nc2nc(-c3ccc(OC)c(OC)c3)cs2)c1 | 25.9 µM (active)
Cc1ccc(C)c(S(=O)(=O)N2CCN(C(=O)Nc3ccccc3)CC2)c1 | inactive
COc1cc(C2CC(=O)c3cnc(NC(C)=O)nc3C2)cc(OC)c1OC (stereo not drawn) | inactive
OC(COc1ccccc1)Cn1cc(Br)cn1 (stereo not drawn) | inactive
Cc1ccc(C(=O)OCC(=O)N2CC(C)CC(C)C2)cc1S(=O)(=O)N1CCCCC1 (stereo not drawn) | inactive
CC1(C)CC(=O)C=C(c2ccc(Cl)c(C(F)(F)F)c2)C1 | inactive
COc1ccc(NC(=O)C2CCC(CNC(=O)[C@@H]3Cc4ccccc4CN3)CC2)cc1 (stereo partly drawn) | inactive
N#Cc1c(-c2ccccc2)nc(SCc2ccc([N+](=O)[O-])cc2)[nH]c1=O | inactive
CCOc1ccc(N=Cc2c(O)n(-c3cccc(C)n3)c(=O)c3ccccc23)cc1 | inactive
CC(C)(C)CC(C)(C)NCC(O)COCCOc1ccc(Br)cc1 (stereo not drawn) | 23.1 µM (active)
CCOC(=O)C1=C(C)Nc2nc3ccccc3n2C1c1cccs1 (stereo not drawn) | inactive
CC[C@]12c3[nH]c4cc(CCC(=O)N(C)C)ccc4c3CCN1C(=O)[C@@H](CC(=O)NCCCn1ccnc1)C[C@@H]2C(=O)N1CCN(C(=O)C2CC2)CC1 | inactive
Cn1c(N)c(C(=O)COC(=O)c2cccc(S(=O)(=O)N3CCOCC3)c2)c(=O)n(C)c1=O | inactive
COc1ccc(C(=O)NC(=S)Nc2ccc(N3CCCC3)cc2)cc1OC | inactive
CSc1ncc(C(=O)Nc2ccc(C)cc2C)c(C)n1 | inactive
OC(CN=c1sc2ccccc2n1CC(O)COc1ccccc1)COc1ccccc1 (stereo not drawn) | 20.6 µM (active)
COc1ccc(CNC(=O)/C(C#N)=C/c2cccc(OC)c2OC)cc1 | inactive
COc1ccc(C(CNC(=O)COc2ccc([N+](=O)[O-])cc2)N2CCCCC2)cc1 (stereo not drawn) | inactive
COc1ccc(C(C(=O)NC2CCCC2)N(CCCO)C(=O)Cn2nnc(-c3ccc(C)o3)n2)cc1 (stereo not drawn) | inactive
C/C(=N\OC(=O)c1ccccc1)c1c(C)nc2cc(C)ccn12 | inactive

SMILES | Potency
COc1ccc(C(=O)NCc2nnc(SCC(=O)NC3=NCCS3)n2C)cc1 | inactive
CN(CC(=O)Nc1ccc(OC(F)F)cc1)S(=O)(=O)/C=C/c1ccccc1 | inactive
CCOC(=O)c1nc(Nc2ccc(C(=O)OC)cc2)c2ccccc2n1 | 4.11 µM (active)
CC(C)n1cnc2c(NCc3ccccc3)cc(N[C@@H](CO)Cc3ccccc3)cc21 | 16.4 µM (active)
O=C(CSc1nc2ccccc2c(=O)n1-c1ccc(F)cc1)NC1CC1 | inactive
COc1ccc(Cl)cc1NC(=O)CN(C)CC(=O)Nc1ccc2c(c1)OCO2 | inactive
COc1cc(/C=C2\CCCc3c2nc2ccccc2c3C(=O)O)cc(Cl)c1O | inactive
CC(C)(C)c1ccc(NC(=O)NCc2ccco2)cc1 | inactive
CCOc1ccccc1NC(=O)C1CCC(CNc2c(N3CCOCC3)c(=O)c2=O)CC1 (stereo not drawn) | inactive
NC(=O)c1ccc(Nc2ccc3nonc3c2[N+](=O)[O-])cc1 | inactive
COc1ccc(C(=O)NCC(=O)N/N=C/c2ccc([N+](=O)[O-])s2)cc1OC | 8.2 µM (active)
COCCn1c(SCC(=O)Nc2ccc3c(c2)CCC3)nc2ccccc2c1=O | inactive
COc1ccc(NC(=O)c2sc3nc(C)nc(N4CCN(c5ccccn5)CC4)c3c2C)c(OC)c1 | 2.31 µM (active)
O=C(Cn1cnc2c(OCc3ccccc3)ncnc21)NCCCn1ccnc1 | inactive
Cc1ccc(C(=O)NCCNC(=O)c2cnccn2)cc1 | inactive
Cc1ccc(S(=O)(=O)N2[C@@H](c3cccc(Cl)c3)C(C(=O)O)=CC[C@H]2c2ccc(Cl)c(Cl)c2)cc1 | inactive
CCCCOc1ccc(C(=O)NN2CCN(C)CC2)cc1 | inactive
CCOC(=O)C1=C(C)N(C[C@@H]2CC[C@@H](Cc3ccc(-c4ccccc4)cc3)O2)C(=O)NC1c1ccc([N+](=O)[O-])cc1 (stereo partly drawn) | inactive
Cc1cccc(-c2nc3ccccc3c(=O)n2NC(=O)Cc2ccc(Cl)cc2)c1 | inactive
O=C1CCCc2c1nc(-c1cccc(Cl)c1)n2O | inactive
Cn1cncc1C#Cc1c(-c2ccsc2)sc2ccccc12 | inactive

SMILES | Potency
Cc1ccc2nc(NC(=O)C3CCN(S(=O)(=O)c4ccc5c(c4)oc(=O)n5C)CC3)sc2c1 | 10.3 µM (active)
CCn1c2ccc(F)cc2c2nnc(SCCN3CCOCC3)nc21 | inactive
COC(=O)c1cc(Oc2ccc(S(=O)(=O)N3CCOCC3)cc2[N+](=O)[O-])cc(C(=O)OC)c1 | inactive
O=C(/C=C/c1cn(-c2ccccc2)nc1-c1ccc2c(c1)OCCO2)NCCCN1CCOCC1 | inactive
O=C(c1ccc2nc(N3CCOCC3)sc2c1)N1CCN(c2ccc(Cl)cc2)CC1 | inactive
N#Cc1c(NC(=O)CCCN2C(=O)c3ccccc3C2=O)oc(-c2ccccc2)c1-c1ccccc1 | 7.94 µM (active)
Nc1nc(-c2sc3nc4c(cc3c2N)CCCC4)nc(N2CCOCC2)n1 | 6.51 µM (active)
Cc1ccccc1Cn1c(=O)[nH]c2ccccc21 | inactive
CS(=O)(=O)c1ccc(Cl)c(NC(=O)COC(=O)c2cccc(S(=O)(=O)N3CCCC3)c2)c1 | inactive
Cc1cc(C)c(S(=O)(=O)n2cc(C(C)C(N)C(=O)O)c3ccccc32)c(C)c1 (stereo not drawn) | inactive
Cc1ccc(S(=O)(=O)N2[C@@H](c3ccccc3F)C(C(=O)O)=CC[C@H]2c2ccc(Cl)cc2)cc1 | inactive
COc1cccc(CCNC(=O)c2cccc(NC(=O)C3=C(C)OCCS3)c2)c1 | 20.6 µM (active)
COc1ccc(OC)c(/C(C)=N\NC(=O)c2cc3cc(Cl)ccc3n2C)c1 | 16.4 µM (active)
CCCN(Cc1cc2cccc(C)c2[nH]c1=O)S(C)(=O)=O | inactive
CCOCCn1[nH]c2ccccc2c1=O | inactive
COc1ccccc1N(CCOc1ccccc1)S(=O)(=O)c1ccccc1 | inactive
COc1cc(NS(=O)(=O)c2ccccc2)ccc1-n1nc(C)cc1C | inactive
O=C(c1cc(=O)c2ccccc2o1)N1CCN(c2ccccc2)CC1 | inactive
Cc1ccc(C(CC(=O)O)NC(=O)c2ccc(S(=O)(=O)N3CCCC3)cc2)cc1 (stereo not drawn) | inactive
Cc1cc(C)c(C)c(S(=O)(=O)N2CCN(C(=O)c3ccc4c(=O)n5c(nc4c3)CCC5)CC2)c1C | inactive
COc1cc(C(=O)N[C@@H](C)C(=O)NCc2ccco2)cc(OC)c1OC | inactive
